# According to PMC12820563, “FoxP3 forms a head-to-head dimer in vivo and stabilizes its multimerization on adjacent microsatellites”:
# The full ranking holds about 16,000 sequences; the median of “rpm ratio (pull-down/input)” is about 0.94, and the highest 2% start at about 1.7. Shown is part of a subset that was picked to be rich in the highest values.
# Biological target: T1, MBP-FoxP1dN (Mus musculus, UniProt P58462 326-579)
# T1 sequence: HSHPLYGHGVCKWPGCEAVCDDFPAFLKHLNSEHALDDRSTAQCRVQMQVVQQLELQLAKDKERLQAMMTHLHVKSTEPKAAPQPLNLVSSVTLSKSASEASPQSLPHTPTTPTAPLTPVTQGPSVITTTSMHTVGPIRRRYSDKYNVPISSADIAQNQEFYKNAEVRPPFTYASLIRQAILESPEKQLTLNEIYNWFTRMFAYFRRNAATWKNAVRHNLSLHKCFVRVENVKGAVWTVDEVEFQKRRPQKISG
# Experiment: PD-seq (MBP pull-down with sequencing); 20 mM Tris-HCl pH 7.5, 100 mM NaCl, 1.5 mM MgCl2, 0.4 uM protein, 0.1 uM dsDNA library, 30 min, room temperature, amylose pull-down; high values mean tight binding
# Settings: protein: recombinant; tags: His6-MBP; chain copies: 2; dsDNA, one strand shown
# In short: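 Binding is the reads-per-million enrichment of pull-down relative to input, pooled across replicates. For this, 0.4 µM His6-MBP-tagged mouse FoxP3 or FoxP1 fragment lacking the N-terminus, made in E. coli, was incubated with 0.1 µM Klenow-filled double-stranded degenerate DNA library for 30 min at room temperature in Tris pH 7.5 buffer with NaCl and MgCl2. Complexes bound to amylose resin were washed three times before proteinase K released the DNA for PCR barcoding and Illumina sequencing.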
row,Sequence,binding signal
1,GATGATTGTTCTCCCAGCTGATGAATTGCAGCTATCGAGTAAACAAATTTTCCTAATCTTTCTGTTCAAGCGCCATCTAC,1.15 RPM ratio (pull-down/input)
2,GATGATTGTTCTCCCAGCTGATGAATTTGAGCTCTCGAGTAAACAAATTTTCCTAATCTTTCTGTTCAAGCGCCATCTAC,0.775 RPM ratio (pull-down/input)
3,GATGATTGTTCTCCCAGCTGATGAATTTACGTCATCGAGTAAACAAATTTTCCTAATCTTTCTGTTCAAGCGCCATCTAC,1.45 RPM ratio (pull-down/input)
4,GATGATTGTTCTCCCAGCTGATGAATTTTCTTTATCGAGTAAACAAATTTTCCTAATCTTTCTGTTCAAGCGCCATCTAC,1.2 RPM ratio (pull-down/input)
5,GATGATTGTTCTCCCAGCTGATGAATTTCTATTGTCGAGTAAACAAATTTTCCTAATCTTTCTGTTCAAGCGCCATCTAC,1.91 RPM ratio (pull-down/input)
6,GATGATTGTTCTCCCAGCTGATGAATTTCGGCTGTCGAGTAAACAAATTTTCCTAATCTTTCTGTTCAAGCGCCATCTAC,0.82 RPM ratio (pull-down/input)
7,GATGATTGTTCTCCCAGCTGATGAATTGTCTATTTCGAGTAAACAAATTTTCCTAATCTTTCTGTTCAAGCGCCATCTAC,1.31 RPM ratio (pull-down/input)
8,GATGATTGTTCTCCCAGCTGATGAATTCCCGCCCTCGAGTAAACAAATTTTCCTAATCTTTCTGTTCAAGCGCCATCTAC,0.758 RPM ratio (pull-down/input)
9,GATGATTGTTCTCCCAGCTGATGAATTGTGTTTGTCGAGTAAACAAATTTTCCTAATCTTTCTGTTCAAGCGCCATCTAC,2.8 RPM ratio (pull-down/input)
10,GATGATTGTTCTCCCAGCTGATGAATTATATCGATCGAGTAAACAAATTTTCCTAATCTTTCTGTTCAAGCGCCATCTAC,0.956 RPM ratio (pull-down/input)
11,GATGATTGTTCTCCCAGCTGATGAATTTAACGCCTCGAGTAAACAAATTTTCCTAATCTTTCTGTTCAAGCGCCATCTAC,0.91 RPM ratio (pull-down/input)
12,GATGATTGTTCTCCCAGCTGATGAATTCTTATTTTCGAGTAAACAAATTTTCCTAATCTTTCTGTTCAAGCGCCATCTAC,2.25 RPM ratio (pull-down/input)
13,GATGATTGTTCTCCCAGCTGATGAATTCCGAGATTCGAGTAAACAAATTTTCCTAATCTTTCTGTTCAAGCGCCATCTAC,0.799 RPM ratio (pull-down/input)
14,GATGATTGTTCTCCCAGCTGATGAATTGTTGTGTTCGAGTAAACAAATTTTCCTAATCTTTCTGTTCAAGCGCCATCTAC,2.57 RPM ratio (pull-down/input)
15,GATGATTGTTCTCCCAGCTGATGAATTGGTCAATTCGAGTAAACAAATTTTCCTAATCTTTCTGTTCAAGCGCCATCTAC,1.08 RPM ratio (pull-down/input)
16,GATGATTGTTCTCCCAGCTGATGAATTACTTTGGTCGAGTAAACAAATTTTCCTAATCTTTCTGTTCAAGCGCCATCTAC,0.952 RPM ratio (pull-down/input)
17,GATGATTGTTCTCCCAGCTGATGAATTTTTGTTGTCGAGTAAACAAATTTTCCTAATCTTTCTGTTCAAGCGCCATCTAC,2.85 RPM ratio (pull-down/input)
18,GATGATTGTTCTCCCAGCTGATGAATTTCTGATGTCGAGTAAACAAATTTTCCTAATCTTTCTGTTCAAGCGCCATCTAC,1.23 RPM ratio (pull-down/input)
19,GATGATTGTTCTCCCAGCTGATGAATTCTTCACATCGAGTAAACAAATTTTCCTAATCTTTCTGTTCAAGCGCCATCTAC,1.08 RPM ratio (pull-down/input)
20,GATGATTGTTCTCCCAGCTGATGAATTATTATTGTCGAGTAAACAAATTTTCCTAATCTTTCTGTTCAAGCGCCATCTAC,3.2 RPM ratio (pull-down/input)
21,GATGATTGTTCTCCCAGCTGATGAATTGGCCAACTCGAGTAAACAAATTTTCCTAATCTTTCTGTTCAAGCGCCATCTAC,0.833 RPM ratio (pull-down/input)
22,GATGATTGTTCTCCCAGCTGATGAATTGAGTGACTCGAGTAAACAAATTTTCCTAATCTTTCTGTTCAAGCGCCATCTAC,0.833 RPM ratio (pull-down/input)
23,GATGATTGTTCTCCCAGCTGATGAATTGTTTGTATCGAGTAAACAAATTTTCCTAATCTTTCTGTTCAAGCGCCATCTAC,2.64 RPM ratio (pull-down/input)
24,GATGATTGTTCTCCCAGCTGATGAATTTCTTGTTTCGAGTAAACAAATTTTCCTAATCTTTCTGTTCAAGCGCCATCTAC,1.14 RPM ratio (pull-down/input)
25,GATGATTGTTCTCCCAGCTGATGAATTATCATCATCGAGTAAACAAATTTTCCTAATCTTTCTGTTCAAGCGCCATCTAC,1.12 RPM ratio (pull-down/input)

row,Sequence,binding signal
1,GATGATTGTTCTCCCAGCTGATGAATTGAGCAGATCGAGTAAACAAATTTTCCTAATCTTTCTGTTCAAGCGCCATCTAC,0.835 RPM ratio (pull-down/input)
2,GATGATTGTTCTCCCAGCTGATGAATTACATGGATCGAGTAAACAAATTTTCCTAATCTTTCTGTTCAAGCGCCATCTAC,1 RPM ratio (pull-down/input)
3,GATGATTGTTCTCCCAGCTGATGAATTGGTCTGGTCGAGTAAACAAATTTTCCTAATCTTTCTGTTCAAGCGCCATCTAC,0.807 RPM ratio (pull-down/input)
4,GATGATTGTTCTCCCAGCTGATGAATTTTTTGCGTCGAGTAAACAAATTTTCCTAATCTTTCTGTTCAAGCGCCATCTAC,1.1 RPM ratio (pull-down/input)
5,GATGATTGTTCTCCCAGCTGATGAATTGTTCCTGTCGAGTAAACAAATTTTCCTAATCTTTCTGTTCAAGCGCCATCTAC,0.999 RPM ratio (pull-down/input)
6,GATGATTGTTCTCCCAGCTGATGAATTATAGTAGTCGAGTAAACAAATTTTCCTAATCTTTCTGTTCAAGCGCCATCTAC,0.985 RPM ratio (pull-down/input)
7,GATGATTGTTCTCCCAGCTGATGAATTGGGTCCTTCGAGTAAACAAATTTTCCTAATCTTTCTGTTCAAGCGCCATCTAC,0.85 RPM ratio (pull-down/input)
8,GATGATTGTTCTCCCAGCTGATGAATTTGTATACTCGAGTAAACAAATTTTCCTAATCTTTCTGTTCAAGCGCCATCTAC,2.13 RPM ratio (pull-down/input)
9,GATGATTGTTCTCCCAGCTGATGAATTCTACACATCGAGTAAACAAATTTTCCTAATCTTTCTGTTCAAGCGCCATCTAC,1.06 RPM ratio (pull-down/input)
10,GATGATTGTTCTCCCAGCTGATGAATTGTGCTGCTCGAGTAAACAAATTTTCCTAATCTTTCTGTTCAAGCGCCATCTAC,0.988 RPM ratio (pull-down/input)
11,GATGATTGTTCTCCCAGCTGATGAATTCGCTGTATCGAGTAAACAAATTTTCCTAATCTTTCTGTTCAAGCGCCATCTAC,1.04 RPM ratio (pull-down/input)
12,GATGATTGTTCTCCCAGCTGATGAATTTCGCATCTCGAGTAAACAAATTTTCCTAATCTTTCTGTTCAAGCGCCATCTAC,1.21 RPM ratio (pull-down/input)
13,GATGATTGTTCTCCCAGCTGATGAATTACTCCTCTCGAGTAAACAAATTTTCCTAATCTTTCTGTTCAAGCGCCATCTAC,1.05 RPM ratio (pull-down/input)
14,GATGATTGTTCTCCCAGCTGATGAATTCAGGTTCTCGAGTAAACAAATTTTCCTAATCTTTCTGTTCAAGCGCCATCTAC,0.857 RPM ratio (pull-down/input)
15,GATGATTGTTCTCCCAGCTGATGAATTATGTATCTCGAGTAAACAAATTTTCCTAATCTTTCTGTTCAAGCGCCATCTAC,1.45 RPM ratio (pull-down/input)
16,GATGATTGTTCTCCCAGCTGATGAATTTCACCCATCGAGTAAACAAATTTTCCTAATCTTTCTGTTCAAGCGCCATCTAC,0.921 RPM ratio (pull-down/input)
17,GATGATTGTTCTCCCAGCTGATGAATTCGTCTTGTCGAGTAAACAAATTTTCCTAATCTTTCTGTTCAAGCGCCATCTAC,0.827 RPM ratio (pull-down/input)
18,GATGATTGTTCTCCCAGCTGATGAATTCGACCGATCGAGTAAACAAATTTTCCTAATCTTTCTGTTCAAGCGCCATCTAC,0.823 RPM ratio (pull-down/input)
19,GATGATTGTTCTCCCAGCTGATGAATTTATATCATCGAGTAAACAAATTTTCCTAATCTTTCTGTTCAAGCGCCATCTAC,1.27 RPM ratio (pull-down/input)
20,GATGATTGTTCTCCCAGCTGATGAATTGCTTTTTTCGAGTAAACAAATTTTCCTAATCTTTCTGTTCAAGCGCCATCTAC,1.45 RPM ratio (pull-down/input)
21,GATGATTGTTCTCCCAGCTGATGAATTAAATGTATCGAGTAAACAAATTTTCCTAATCTTTCTGTTCAAGCGCCATCTAC,1.4 RPM ratio (pull-down/input)
22,GATGATTGTTCTCCCAGCTGATGAATTGCGATTTTCGAGTAAACAAATTTTCCTAATCTTTCTGTTCAAGCGCCATCTAC,1.25 RPM ratio (pull-down/input)
23,GATGATTGTTCTCCCAGCTGATGAATTCTGTGGATCGAGTAAACAAATTTTCCTAATCTTTCTGTTCAAGCGCCATCTAC,0.956 RPM ratio (pull-down/input)
24,GATGATTGTTCTCCCAGCTGATGAATTAAACAACTCGAGTAAACAAATTTTCCTAATCTTTCTGTTCAAGCGCCATCTAC,1.84 RPM ratio (pull-down/input)
